# Assay results taken from PubChem BioAssay (NCATS).
# Inconclusive results are not listed. A call without a number means that no potency is given here. Values without a mark were called inactive. Active and inactive are the calls of the source. Calls follow the shape of the dose curve; as a rule, active = well fitted inhibition curve with a large enough effect; inconclusive = small, poorly fitted or top-dose-only effect; inactive = flat fitted curve, though single readings scatter.
# Legend:
# HB3 = assay: qHTS profiling for inhibitors of Plasmodium falciparum proliferation (AID 504749); details: P. falciparum in erythrocytes, SYBR Green DNA, 72 h; series mostly up to 28.7 µM
# In short: (§1)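 Infected RBCs, 0.3% parasitemia/2.5% Hct final; cpd 72 h, 37 C, 5% CO2; lysis buffer with saponin/triton/SYBR Green I, o/n RT dark; FI 485/535; norm. to artemisinin (0.29 uM) and DMSO.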
# ICS = assay: as above; details: P. falciparum in erythrocytes, SYBR Green DNA, 72 h; series mostly up to 28.7 µM
# In short: as §1
# N140 = assay: as above; details: P. falciparum in erythrocytes, SYBR Green DNA, 72 h; series mostly up to 28.7 µM
# In short: as §1
# PC26 = assay: as above; details: P. falciparum in erythrocytes, SYBR Green DNA, 72 h; series mostly up to 28.7 µM
# In short: as §1
# SC27B = assay: as above; details: P. falciparum in erythrocytes, SYBR Green DNA, 72 h; series mostly up to 28.7 µM
# In short: as §1
# TAB165 = assay: as above; details: P. falciparum in erythrocytes, SYBR Green DNA, 72 h; series mostly up to 28.7 µM
# In short: as §1
# W2 = assay: as above; details: P. falciparum in erythrocytes, SYBR Green DNA, 72 h; series mostly up to 28.7 µM
# In short: as §1
# HEK293 = assay: Cytotoxic Profiling of Annotated Libraries Using Quantitative High-Throughput Screening (AID 1296008); details: Five cell lines viability, CellTiter-Glo ATP luminescence, 48-72 h; max response: stronger effect = lower value
# In short: (§2)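 Cytotoxicity was measured as CellTiter-Glo ATP luminescence, read after 10 min at room temperature. Compound treatment of the cells lasted 48 or 72 hr at 37 degrees Celsius in a qHTS format.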
# JCK = assay: qHTS profiling for inhibitors of Plasmodium falciparum proliferation (AID 504749); details: P. falciparum in erythrocytes, SYBR Green DNA, 72 h; series mostly up to 28.7 µM
# In short: as §1
# P93_24 = assay: as above; details: P. falciparum in erythrocytes, SYBR Green DNA, 72 h; series mostly up to 28.7 µM
# In short: as §1
# P94_40 = assay: as above; details: P. falciparum in erythrocytes, SYBR Green DNA, 72 h; series mostly up to 28.7 µM
# In short: as §1
# PAD = assay: as above; details: P. falciparum in erythrocytes, SYBR Green DNA, 72 h; series mostly up to 28.7 µM
# In short: as §1
# PC15 = assay: as above; details: P. falciparum in erythrocytes, SYBR Green DNA, 72 h; series mostly up to 28.7 µM
# In short: as §1
# PC49 = assay: as above; details: P. falciparum in erythrocytes, SYBR Green DNA, 72 h; series mostly up to 28.7 µM
# In short: as §1
# TAB109 = assay: as above; details: P. falciparum in erythrocytes, SYBR Green DNA, 72 h; series mostly up to 28.7 µM
# In short: as §1
# TAB113 = assay: as above; details: P. falciparum in erythrocytes, SYBR Green DNA, 72 h; series mostly up to 28.7 µM
# In short: as §1
# HaCat = assay: Cytotoxic Profiling of Annotated Libraries Using Quantitative High-Throughput Screening (AID 1296008); details: Five cell lines viability, CellTiter-Glo ATP luminescence, 48-72 h; max response: stronger effect = lower value
# In short: as §2
# KB-3-1 = assay: as above; details: Five cell lines viability, CellTiter-Glo ATP luminescence, 48-72 h; max response: stronger effect = lower value
# In short: as §2
# CRL-7250 = normal cell line; assay: as above; details: Five cell lines viability, CellTiter-Glo ATP luminescence, 48-72 h; max response: stronger effect = lower value
# In short: as §2
# NIH3T3 = assay: as above; details: Five cell lines viability, CellTiter-Glo ATP luminescence, 48-72 h; max response: stronger effect = lower value
# In short: as §2
# Also: nearly all actives have a fitted effect of over 60% in size.
# Potency is read from the fitted curve at half-maximal effect.
smiles,measurement,setting,value
O=c1c(-c2ccccc2)c1-c1ccccc1,Potency,HB3,11.2 µM (active)
same,Potency,ICS,4.47 µM (active)
same,Potency,N140,11.2 µM (active)
same,Potency,PC26,12 µM (active)
same,Potency,SC27B,11.2 µM (active)
same,Potency,TAB165,10 µM (active)
same,Potency,W2,15.1 µM (active)
same,Potency,HEK293,23.7 µM (active)
CCCCOc1cc(C(=O)NCCN(CC)CC)c2ccccc2n1,Potency,HB3,inactive
same,Potency,JCK,inactive
same,Potency,N140,inactive
same,Potency,P93_24,inactive
same,Potency,P94_40,inactive
same,Potency,PAD,inactive
same,Potency,PC15,inactive
same,Potency,PC26,inactive
same,Potency,PC49,inactive
same,Potency,SC27B,inactive
same,Potency,TAB109,inactive
same,Potency,TAB113,inactive
same,Potency,TAB165,inactive
same,max response,HaCat,2.41%
same,max response,KB-3-1,0.155%
O=C(COc1ccc(Cl)cc1)N1CCN(Cc2ccc3c(c2)OCO3)CC1,Potency,HB3,inactive
same,Potency,ICS,inactive
same,Potency,JCK,inactive
same,Potency,N140,inactive
same,Potency,P93_24,inactive
same,Potency,P94_40,inactive
same,Potency,PAD,inactive
same,Potency,PC15,inactive
same,Potency,PC26,inactive
same,Potency,PC49,inactive
same,Potency,SC27B,inactive
same,Potency,TAB109,inactive
same,Potency,TAB113,inactive
same,Potency,TAB165,inactive
same,Potency,W2,inactive
same,max response,CRL-7250,-27.2%
same,max response,KB-3-1,-11.1%
same,max response,NIH3T3,0.953%
COc1c(C)c2c(c(O)c1C/C=C(\C)CCC(=O)O)C(=O)OC2,Potency,ICS,3.55 µM (active)
same,Potency,N140,3.16 µM (active)
same,Potency,P93_24,2.82 µM (active)
same,Potency,P94_40,3.16 µM (active)
same,Potency,PAD,3.16 µM (active)
same,Potency,PC15,inactive
same,Potency,PC49,inactive
same,Potency,SC27B,2.24 µM (active)
same,Potency,TAB109,2.82 µM (active)
same,Potency,TAB113,3.98 µM (active)
same,Potency,TAB165,1.58 µM (active)
same,Potency,W2,2.56 µM (active)
same,Potency,HEK293,0.944 µM (active)
same,max response,KB-3-1,-17.8%
same,Potency,NIH3T3,1.68 µM (active)
CC(=O)Nc1c(I)cc(I)c(C(=O)O)c1I,Potency,HB3,inactive
same,Potency,ICS,inactive
same,Potency,JCK,inactive
same,Potency,N140,inactive
same,Potency,P94_40,inactive
same,Potency,PAD,inactive
same,Potency,PC15,inactive
same,Potency,PC26,inactive
same,Potency,PC49,inactive
same,Potency,SC27B,inactive
same,Potency,TAB109,inactive
same,Potency,TAB113,inactive
same,Potency,TAB165,inactive
same,Potency,W2,inactive
same,max response,HaCat,4.29%
same,max response,KB-3-1,-17.1%
same,outcome,NIH3T3,inactive
CC(=O)O[C@H]1C[C@@H]2CC[C@@H]3[C@H](CC[C@@]4(C)[C@H]3C[C@H]([N+]3(C)CCCCC3)[C@@H]4OC(C)=O)[C@@]2(C)C[C@@H]1[N+]1(C)CCCCC1,max response,KB-3-1,1.63%
CC1(C)CCC(NC(=O)[C@@H](N)CCC(=O)O)CC1,Potency,HB3,inactive
same,Potency,ICS,inactive
same,Potency,JCK,inactive
same,Potency,N140,inactive
same,Potency,P93_24,inactive
same,Potency,P94_40,inactive
same,Potency,PAD,inactive
same,Potency,PC15,inactive
same,Potency,PC49,inactive
same,Potency,SC27B,inactive
same,Potency,TAB109,inactive
same,Potency,TAB113,inactive
same,Potency,TAB165,inactive
same,Potency,W2,inactive
same,max response,KB-3-1,5%
CC1=C(C(=O)OC(C)C)C(c2cccc([N+](=O)[O-])c2)C(C(=O)OC2CN(C(c3ccccc3)c3ccccc3)C2)=C(N)N1 (centres undefined),Potency,HB3,11.2 µM (active)
same,Potency,ICS,4.47 µM (active)
same,Potency,N140,7.94 µM (active)
same,Potency,P93_24,6.31 µM (active)
same,Potency,P94_40,8.91 µM (active)
same,Potency,PAD,10 µM (active)
same,Potency,PC15,4.47 µM (active)
same,Potency,PC26,7.57 µM (active)
same,Potency,SC27B,10 µM (active)
same,Potency,TAB109,6.31 µM (active)
same,Potency,TAB113,7.08 µM (active)
same,Potency,TAB165,5.01 µM (active)
same,Potency,W2,5.36 µM (active)
same,Potency,KB-3-1,18.4 µM (active)
C1CCc2nnnn2CC1,Potency,HB3,inactive
same,Potency,ICS,inactive
same,Potency,JCK,inactive
same,Potency,N140,inactive
same,Potency,P93_24,inactive
same,Potency,P94_40,inactive
same,Potency,PAD,inactive
same,Potency,PC15,inactive
same,Potency,PC26,inactive
same,Potency,PC49,inactive
same,Potency,SC27B,inactive
same,Potency,TAB109,inactive
same,Potency,TAB113,inactive
same,Potency,TAB165,inactive
same,Potency,W2,inactive
same,max response,KB-3-1,18.9%
CC(C)(C)CC(C)(C)c1ccc(O)c(Cc2ccc(Cl)cc2Cl)c1,Potency,HB3,2 µM (active)
same,Potency,ICS,0.316 µM (active)
same,Potency,JCK,3.16 µM (active)
same,Potency,N140,0.794 µM (active)
same,Potency,P93_24,1.26 µM (active)
same,Potency,P94_40,1 µM (active)
same,Potency,PAD,1 µM (active)
same,Potency,PC15,2.24 µM (active)
same,Potency,PC26,1.51 µM (active)
same,Potency,PC49,1.78 µM (active)
same,Potency,SC27B,1.26 µM (active)
same,Potency,TAB109,2 µM (active)
same,Potency,TAB113,1.12 µM (active)
same,Potency,TAB165,0.794 µM (active)
same,Potency,W2,0.426 µM (active)
same,max response,KB-3-1,-6.63%
CCCCCCc1ccc(O)cc1O,Potency,HB3,inactive
same,Potency,ICS,inactive
same,Potency,JCK,inactive
same,Potency,N140,inactive
same,Potency,P93_24,inactive
same,Potency,P94_40,inactive
same,Potency,PAD,inactive
same,Potency,PC15,inactive
same,Potency,PC26,inactive
same,Potency,PC49,inactive
same,Potency,SC27B,inactive
same,Potency,TAB109,inactive
same,Potency,TAB113,inactive
same,Potency,TAB165,inactive
same,Potency,W2,inactive
same,max response,KB-3-1,0.129%
same,max response,NIH3T3,4.72%
Nc1cc(Cl)c(NC2=NCCN2)c(Cl)c1,Potency,HB3,inactive
same,Potency,ICS,inactive
same,Potency,JCK,inactive
same,Potency,N140,inactive
same,Potency,P93_24,inactive
same,Potency,P94_40,inactive
same,Potency,PAD,inactive
same,Potency,PC15,inactive
same,Potency,PC26,inactive
same,Potency,PC49,inactive
same,Potency,SC27B,inactive
same,Potency,TAB109,inactive
same,Potency,TAB113,inactive
same,Potency,TAB165,inactive
same,Potency,W2,inactive
same,max response,KB-3-1,-1.36%
C[C@@H]1CN(CCCn2c3ccccc3c3ccccc32)C[C@H](C)N1,Potency,HB3,inactive
same,Potency,ICS,5.01 µM (active)
same,Potency,JCK,inactive
same,Potency,N140,12.6 µM (active)
same,Potency,P93_24,5.01 µM (active)
same,Potency,P94_40,8.91 µM (active)
same,Potency,PAD,1.78 µM (active)
same,Potency,TAB109,11.2 µM (active)
same,Potency,TAB165,7.08 µM (active)
same,Potency,W2,2.39 µM (active)
same,max response,KB-3-1,0.54%
